This is part of a sample that, as a whole, favours compounds with a hit. Of some 83,000 tested, about 20% had one in any assay.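 Single-concentration screen, 48 h exposure, 96-well plates. Endpoint: percent growth. Below 10 = active.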 Values without a mark were called inactive. Calls of active or inactive are those of the source.

The assay has as its system OVCAR-8 ovarian. Description: NCI-60 one-dose screen, 48 h (100 = growth as untreated, 0 = no growth, -100 = all killed). The settings on record: 10 µM.
As for `Nc1nc(-c2ccccc2)cc(-c2cc3ccccc3nc2Cl)n1`, the growth was 83.9%. With `O=C(Cn1cc(CSc2nnc3oc4ccccc4n23)nn1)Nc1ccc(Br)cc1`, the growth is 16%. As for `O=c1oc2ccc(-c3ccc(F)cc3F)cc2c(=O)n1-c1ccc(F)c(Cl)c1`, the growth is 3.87% (active). With `CN1CCN(c2ccc(Nc3nc(NCCCNC(=O)c4ccc(F)cc4)c4sccc4n3)cc2)CC1` the figure was 47.5%; with `CO[C@@H]1CSS[C@H]1Cn1nc(-c2ccc(Oc3ccccc3)cc2)c2c(N)ncnc21`, 82.9%. With `CC(=O)Nc1ccc(-n2cnc3cc(-c4ccc(O)cc4)ccc32)cc1C` the figure was 58%. For `COC(=O)CC1CC1C1Cc2c(nc(N(C)S(C)(=O)=O)nc2C(C)C)-c2ccc(F)cc21` (stereo not given), the growth is 80.6%. Consider `CC(=O)Nc1nc(-c2ccc(N3CCN(C)CC3)c(NS(=O)(=O)c3ccc(C(F)(F)F)cc3)c2)cs1`, for which the growth was 8.42% (active).

Regarding `Cc1ccc(-c2ccc(SCC(=O)Nc3ccc(Cl)c(C(F)(F)F)c3)nn2)cc1`, the growth is 1.56% (active). Then `c1ccc(C(=C(c2ccc(OCCN3CCCCC3)cc2)c2ccc(OCCN3CCCCC3)cc2)C2CCCC2)cc1`, with -48.8% (active). As for `O=C(O)CCCCCCCCCCN1C(=O)/C(=C/c2cnc(-c3ccccc3)s2)SC1=S`, the growth was 61.4%. In the case of `CCN(CC)CCOc1ccc(C(=C(C)c2ccccc2)c2ccc(OCCN(CC)CC)cc2)cc1`, the growth is 25.2%. `Cc1ccc(C(=O)Nc2ccc(-n3c(C)nc4c(cnn4-c4ccccc4)c3=O)cc2)cc1`: the growth was 76.8%. `COc1ccc2[nH]c(O)c(N=NC(=O)COc3ccc(NC(=O)Nc4ccc(Cl)c(Cl)c4)cc3)c2c1`: the growth was -69.2% (active). In the case of `O=C1NC(=NC23CC4CC(CC(C4)C2)C3)N/C1=C\c1ccc2ncccc2n1`, the growth was 2.33% (active).

For the compound `COC(=O)C(Cc1ccc(O)c(O)c1)NC(=O)C(CSC/C=C(\C)CCCC(C)CCCC(C)CCCC(C)C)NC(C)=O` (stereo not given), the growth was 10.8%. For the compound `O=C(Nc1ccncc1)c1ccc(-n2c(=O)[nH]c3ccccc3c2=O)cc1`, the growth is 96%. In the case of `CCCCCc1ccc(S(=O)(=O)N(C(C)=O)c2cc(-c3csc(N(C)C(C)=O)n3)ccc2N2CCN(C)CC2)cc1`, the growth was 41.2%. With `COc1ccc(-c2ccc(/C=N/NC(=O)c3[nH]c4ccc(Br)cc4c3-c3ccccc3)s2)cc1` the figure was 51.9%; with `CC(C)CCSc1nc(NC2CC2)c(C#N)c(-c2ccc(C(C)C)cc2)n1`, 110%; with `O=C(Nc1nc2ccc([N+](=O)[O-])cc2s1)Nc1ccccc1I`, 11%.

Regarding `Cc1ccc(CSc2nc(Cl)c(C#N)c(-c3ccc(F)cc3)n2)cc1`, the growth is 83.8%. On to `CCN1CCN(c2ccc(NC(=O)Nc3ccc(-c4cc(C(=O)NC)c5ncccc5n4)cc3)cc2C(F)(F)F)CC1`, for which the growth is -94.1% (active).

In the case of `COc1ccccc1NCc1ccc(CO)n1-c1ccc(C)cc1`, the growth was 101%. On to `CCCCCCCCCCCCCCCCCCCC(=O)NCCc1c[nH]c2ccc(OC(=O)NOCCOCCOCCOCCOCCOCCOCCOCCOCCOCCOCCOCCOCCOCCOCCOCCOCCOCCOCCOCCOCCOCCOC)cc12`, for which the growth is 7.17% (active). As for `CC(=O)NCC1=C(C)C=C2C(=O)[C@](C)(O)C3(CC3)C(C)=C21`, the growth is -63.6% (active). In the case of `Cc1cccc2cc(-c3cc(-c4ccccc4)nc(=S)[nH]3)c(Cl)nc12`, the growth was 85.4%. Then `CO[C@H]1CSS[C@@H]1Cn1nc(-c2ccc(Oc3ccccc3)cc2)c2c(N)ncnc21`, with 48.2%; and `CNC(=O)c1cc(-c2ccc(NC(=O)Nc3ccc(C)cc3)cc2)nc2cccnc12`, with 97.8%; and `O=C(Cn1cc(CSc2nnc3oc4ccccc4n23)nn1)Nc1cccc(Cl)c1`, with 74.9%. Then `O=C(Nc1cc(Cl)cc(Cl)c1)Nc1cc(Cl)cc(Cl)c1`, with 0.191% (active); and `C=CC(=O)Nc1ccc(C(=O)/C=C/c2ccc(N(C)CCF)cc2)c(O)c1`, with -45.8% (active); and `CC(=C(c1ccc(OCCN2CCCCCC2)cc1)c1ccc(OCCN2CCCCCC2)cc1)c1ccc(Cl)cc1`, with -95.3% (active). As for `Cc1ccc(C(C)C)cc1NC(=O)c1ccccc1O`, the growth was 59.1%. With `C=CC(=O)Nc1nc(-c2cccc(NS(=O)(=O)c3cccc4c(N(C)C)cccc34)c2)cs1` the figure was -38.9% (active); with `CC(C)NC(=O)c1cc(-c2ccc(NC(=O)Nc3ccc(N4CCN(C)CC4)c(C(F)(F)F)c3)cc2)nc2cccnc12`, -81.4% (active); with `COc1ccc2[nH]c(=O)c(CSc3nccc(-c4ccc(Cl)cc4)n3)cc2c1`, -10.4% (active).

For `O=C1Nc2cc(Cl)ccc2/C1=C/c1ccc(OCc2ccc(Br)cc2F)cc1`, the growth was -79.6% (active). For `O=C(N/N=C/c1ccc(B(O)O)o1)c1[nH]c2ccc(Br)cc2c1-c1ccccc1`, the growth was 14.1%.

Take `CCCS(=O)(=O)c1oc(-c2ccc(F)cc2)nc1S(=O)(=O)c1ccc(F)cc1`: the growth was -69.3% (active).

For the origin of these results see PubChem BioAssay (NCI).
